Shiga inhibitor = A qHTS for Small Molecule Inhibitors of Shiga Toxin; inhibition, % at 38.7 µM; Vero cells, Shiga toxin protein synthesis inhibition reporter; 290,000 tested, 9.2% active; in the data active = inhibition mostly above about 28%, no sharp cut-off; inactive = mostly below about 43%
NS1 inh = qHTS Assay for Inhibitors of Influenza NS1 Protein Function; Potency, µM (top dose mostly 46.1 µM); 270,000 tested, 0.4% active; AID 2326, 2010; calls by dose curve; also: actives are rising curves; nearly all actives have a fitted effect of over 50% in size
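A cell-based growth assay was used: compounds that relieve NS1-induced slow growth of budding yeast raise OD600. Assay medium was yeast nitrogen base with ammonium sulphate and -URA supplement, pH 6.0, with 2% galactose.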
CHX counter = Cycloheximide Counterscreen for Small Molecule Inhibitors of Shiga Toxin. cell reporter, cycloheximide protein synthesis inhibition counterscreen. max response, %. 300,000 tested, 12% active. AID 2314, 2010; in the data active = max response mostly above about 13%, no sharp cut-off; inactive = mostly below about 14%; also: read at 38.3 µM for the half of the compounds with a filed dose
FBPA Giardia inh = qHTS Assay for Inhibitors of Fructose-1,6-bisphosphate Aldolase from Giardia Lamblia | purified Giardia FBPA | Potency, µM (top dose mostly 59.6 µM), most hits filed as inhibitors | 290,000 tested, 0.71% active | AID 2451, 2010; also: nearly all actives have a fitted effect of over 55% in size
Target sequence (A8B2U2 whole entry, looked up): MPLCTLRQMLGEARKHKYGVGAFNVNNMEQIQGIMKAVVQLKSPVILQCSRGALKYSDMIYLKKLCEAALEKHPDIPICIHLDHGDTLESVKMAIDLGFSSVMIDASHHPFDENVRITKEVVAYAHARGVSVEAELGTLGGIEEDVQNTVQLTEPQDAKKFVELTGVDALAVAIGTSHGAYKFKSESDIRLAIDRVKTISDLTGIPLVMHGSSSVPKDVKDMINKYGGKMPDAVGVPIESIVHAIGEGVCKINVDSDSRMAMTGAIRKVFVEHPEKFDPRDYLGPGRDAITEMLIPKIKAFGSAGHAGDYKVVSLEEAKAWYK
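40 nM FBPA preincubated 10 min at RT with compound (up to 57.5 uM final), then substrate plus GAPDH/TPI/NAD/arsenate coupling and diaphorase/resazurin added. Fluorescence read after 20 min at RT, 525/598 nm.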
LmPK inhibitor = qHTS Assay for Inhibitors of Leishmania Mexicana Pyruvate Kinase (LmPK). Q27686. Potency, µM (top dose mostly 57.5 µM), usual class: inhibitors. purified LmPK, Kinase-Glo ATP luminescence, 1 h. 290,000 tested, 0.37% active
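In 50 mM imidazole pH 7.2 with 7 mM MgCl2, LmPK (0.1 nM) turned over PEP (0.5 mM) and ADP (0.1 mM) for 1 h at room temperature. Luciferase read-out of ATP.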
Numbers stand for hits; n = inactive; u = inconclusive; x = not tested or not shown; [ ] = another dose, or the depositor's remark. A selection: hits, their analogues and other compounds. The true share with any hit is near 14%. Unless noted, calls follow the shape of the dose curve; as a rule, active = well fitted curve in the direction sought with a large enough effect; inconclusive = small, poorly fitted or top-dose-only effect, or another doubt; inactive = no such curve, though single readings can be large; an effect the other way counts as inactive or inconclusive.

SMILES	Shiga inhibitor	NS1 inh	CHX counter	FBPA Giardia inh	LmPK inhibitor
COc1cccc(CC(=O)Nc2nc(-c3cccnc3)cs2)c1	n	n	n	n	n
CCc1cc(CNC(=O)c2cc(COc3ccc(C)nc3)on2)on1	59.2	n	44.1	x	n
COc1cc(C(=S)N2CCOCC2)ccc1OC(=O)c1ccccc1	n	n	n	n	n
COC(=O)C(Cc1cnc(Cl)s1)(C(=O)OC)c1ccc([N+](=O)[O-])cc1[N+](=O)[O-]	n	n	n	n	n
CCCCNC(=S)NC(=O)c1ccccc1Br	82	n	18	n	n
Cc1cccc(NC(=O)[C@H](NC(=O)[C@@H]2Cc3ccccc3CN2)c2ccccc2)c1	n	n	26	x	n
CN(C)C(=O)C(=O)c1c(-c2ccccc2)cc2ccccn12	n	n	n	n	n
CCc1ccc(NC(=S)N2CCCCCCC2)cc1	68	x	56	n	n
Cc1noc(NS(=O)(=O)c2cccc3c(N(C)C)cccc23)c1C	x	x	x	n	x
COCCNc1oc(-c2ccc(F)cc2)nc1C#N	n	n	n	n	n
CN(C(=O)c1ccc(OC2CCN(S(=O)(=O)N(C)C)CC2)cc1)C1CCCCC1	n	n	n	n	n
O=C(N=C1SC2CS(=O)(=O)CC2N1c1cc(Cl)ccc1Cl)C1CCCO1 (configuration not stated)	n	n	n	n	n
COc1cc(-c2cc(=O)c3c(O)cc(O)cc3o2)ccc1O	39.3	n	37.0	n	u
CN(C)c1ccc2nc3c(C(=O)O)cc(=O)c(O)c-3oc2c1	x	n	x	x	x
C=C1C(N)CC2CC1C2(C)C (configuration not stated)	x	x	x	n	x
CCCC(=O)NC(=S)Nc1ccc(NC(=O)c2cccs2)cc1	n	n	12	n	n
Cn1c(SCc2cccc(F)c2)nnc1-c1cnccn1	63.8	n	28.6	n	n
CSc1nc2ccc(NC(=O)c3ccc(Cl)s3)cc2s1	n	n	n	n	n
CN1CCN(c2ncc3nc(-c4cccc(C#N)c4)c(=O)n(Cc4ccc(F)cc4)c3n2)CC1	x	x	x	n	x
COc1ccc(C(=O)CSc2nc(N)nc(SC)c2C#N)cc1	n	n	n	n	n
O=C(O)c1cc(C(=O)O)cc(-c2ccc(/C=c3/sc4nc5ccccc5n4c3=O)o2)c1	n	x	n	u	n
Cn1nc(C(=O)NCc2ccco2)c2ccccc2c1=O	n	n	n	n	n
Cc1ccc(-n2c(C)cc(/C=N/NC(N)=S)c2C)cc1	n	n	19	n	n
Cc1ccc(Cl)cc1NC(=O)COc1ccccc1	n	n	16	n	n
Clc1cccc(N/N=C/c2ccncc2)c1	n	n	30.5	n	n
SMILES	Shiga inhibitor	NS1 inh	CHX counter	FBPA Giardia inh	LmPK inhibitor
CCCCc1nc2c(c3c1C[C@H](C)OC3)CN(C(=O)Nc1ccc(OC)cc1)CC2	x	x	x	n[12.9 µM]	n[11.5 µM]
N#CCCN1CCN(C2=NC(=O)/C(=C\c3cccs3)S2)CC1	n	x	21	n	n
Cc1noc(C)c1S(=O)(=O)N(CC(=O)NC(C)c1ccccc1)c1ccc(C(C)C)cc1 (configuration not stated)	n	n	n	x	n
Cn1c(-c2cc3ccc(OC(=O)C(C)(C)C)cc3oc2=O)nc2ccccc21	n	n	n	n	n
NC(=O)CSc1nnc(-c2ccccc2)c(-c2ccccc2)n1	n	n	n	n	n
COC(=O)C1CN(C(=O)COc2ccccc2)c2ccccc2O1 (configuration not stated)	n	n	n	n	n
COc1cccc(C(=O)NCCSCc2ccccc2Cl)c1	n	n	13	n	n
S=C(c1cn(CCOc2ccccc2)c2ccccc12)N1CCCC1	n	n	n	n	n
O=C(c1ccc(F)cc1)N1CCN(c2ccc([N+](=O)[O-])c(N3CCCCC3)c2)CC1	n	n	n	n	n
C=CCN(C(=O)c1oc2c(Cl)cc(C)cc2c1C)C1CCS(=O)(=O)C1 (configuration not stated)	60	n	60	x	n
CCc1ccc(-c2cc(C(=O)NCc3ccccn3)c3ccccc3n2)cc1	92	n	64	n	n
CC(=O)c1ccc(N2CCN(CC(=O)N(CC(C)C)c3c(N)n(CC(C)C)c(=O)[nH]c3=O)CC2)cc1	n	x	12	n	n
Cc1nc(Nc2ccccc2)sc1C(=O)c1ccc(F)cc1	143	n	67	n	n
CC(C)(C)c1nc2c(C#N)c(-c3ccc(Cl)cc3)ccn2n1	n	n	24.8	u	n
Oc1c(C=Nc2ccccc2)sc2ccccc12	n	n	n	n	n
COc1ccc(S(=O)(=O)Nc2nc3ccccc3nc2Nc2cccc(C(=O)O)c2)cc1	n	n	n	n	n
Nc1ccc(C(=O)OCc2nc3cc4ccccc4cc3[nH]2)cc1	48	x	n	n	n
O=C(Nc1cccs1)Nc1ccccc1Cl	78	n	75	n	n
COc1ccc(Nc2nc(-c3cccc(OC)c3O)nc3ccccc23)cc1	50	n	33	n	n
CSc1nc2ccc(NC(=O)NC(=O)c3c(F)cccc3F)cc2s1	n	n	17	n	n
COc1ccc(/C=N/Nc2ccc([N+](=O)[O-])cc2)cc1Cn1cc([N+](=O)[O-])cn1	n	n	11	n	n
O=C(Nc1nnc(COc2ccc(F)cc2)s1)c1cccs1	n	n	n	n	n
NNC(=O)C(=O)Nc1ccc(O)cc1	n	n	23	n	n
Cc1cc(C)c(C#N)c(OCC(=O)c2ccccc2)n1	n	n	39	n	n
c1nc2ccc(Cc3ccc4nc[nH]c4c3)cc2[nH]1	n	n	n	n	n
SMILES	Shiga inhibitor	NS1 inh	CHX counter	FBPA Giardia inh	LmPK inhibitor
Cc1ccc(C(=O)OCC(=O)N2CCc3ccccc32)cc1	152	n	34	x	n
c1cc2c3c(cccc3c1)C(N1CCCCCC1)=N2	n	n	n	u	n
O=C(NCCc1ccc(F)cc1)NC12CC3CC(CC(C3)C1)C2	120	n	64	n	n
O=C(CSc1nccc(-c2cccs2)n1)Nc1ccc(Cl)cc1	n	n	n	n	n
O=C(CN1CCN(Cc2ccccc2)CC1)N/N=C/c1cccnc1	n	n	n	n	n
CC(=O)Nc1ccc(SCCC2CCCCN2C)cc1 (configuration not stated)	n	n	n	n	n
Cc1nn2cc(-c3ccc(-c4ccccc4)cc3)nc2s1	n	n	26	n	n

High-throughput results (PubChem BioAssay)
